These results are taken from PubChem BioAssay.

Experiment [1] in a line: small molecules captured by biotinylated probe aFSTL3 – biochemical, small-molecule microarray, fluorescence 635/667, stem cell growth factor project, primary screen (AID 1064).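 Further: measures binding of the biotinylated anti-FSTL3 antibody to printed compounds.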 The conditions noted are these: higher = more signal.
The nature of experiment [2]: binders from COS7 lysate, DM2A8 probe, primary screen, torsin A project, cell lysate, small-molecule microarray, fluorescence 635/667 (AID 1065). The following applies: higher = more signal, COS7 lysate expressing mutant human TOR1A.
A short description of experiment [3]: small molecules captured by biotinylated probe aFGF2 – biochemical, small-molecule microarray, fluorescence 635/667, stem cell growth factor project, primary screen (AID 1067).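 Further: measures binding of biotinylated aFGF2 protein to printed compounds on slides; z-score merges feature fluorescence and signal-to-noise across triplicate slides.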 The following applies: higher = more signal.
A short description of experiment [4]: small molecules captured by biotinylated probe aFGF10 – biochemical, small-molecule microarray, fluorescence 635/667, stem cell growth factor project, primary screen (AID 1071).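 Further: score merges 667 nm spot intensity and signal to noise from triplicate slides.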 The following applies: higher = more signal.
Experiment [5] has as its target Neurogenic locus notch homolog protein 2 (Homo sapiens) (UniProt Q04721). Put plainly: small molecules binding Notch2 protein – biochemical, small-molecule microarray, 635 nm fluorescence, stem cell growth factors, primary screen (AID 1073). The following applies: higher = more signal.
In experiment [6] the target is Pro-neuregulin-1, membrane-bound isoform (Homo sapiens) (UniProt Q02297). Put plainly: small molecules binding neuregulin-1 protein – biochemical, small-molecule microarray, fluorescence 635/667, psychiatric disease protein project, primary screen (AID 1075).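 Further: score combines 667 nm spot fluorescence with signal to noise.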 The following applies: NRG1 binding, 635 nm fluorescence, higher = more signal.
In experiment [7] the test system is Neuregulin-1 EGF-like domain. Put plainly: small molecules binding NRG1 EGF domain – biochemical, small-molecule microarray, 635 nm fluorescence, primary screen (AID 1081).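 Further: binding of the protein to compounds printed on small-molecule microarray slides.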 The conditions noted are these: higher = more signal.
Experiment [8] is described as follows: FRG1 expression reporter modulators in myotubes – cell-based, C2C12 myotubes, firefly/Renilla luciferase, luminescence, FRG1 inhibition for FSHD, primary screen (AID 1084). The following applies: FRG1 promoter luciferase, higher = more signal, called active from +8 up or from −8 down.
Experiment [9] is described as follows: small molecules captured by biotinylated probe aFST – biochemical, small-molecule microarray, fluorescence 635/667, stem cell growth factor project, primary screen (AID 1086).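 Further: score merges 667 nm fluorescence with signal-to-noise of each printed compound spot.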 The conditions noted are these: higher = more signal.
Experiment [10] can be described thus: binders of probe aHhip on microarray, primary screen, stem cell growth factor project, biochemical, small-molecule microarray, fluorescence 635/667 (AID 1087).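 Further: score merges spot fluorescence at 667nm with spot signal to noise ratio.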 The conditions noted are these: higher = more signal.
The test system of experiment [11] is PRMT1 (protein arginine N-methyltransferase 1). Description: small molecules binding arginine methyltransferase PRMT1 – biochemical, small-molecule microarray, 635 nm fluorescence, primary screen (AID 1088).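 Further: binding of Prmt1 protein to compounds spotted on small-molecule microarray slides.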 The following applies: higher = more signal.
The nature of experiment [12]: growth effects on S. cerevisiae YJM789 – YJM789 clinical isolate, OD600, 24 h, basal, primary screen (AID 1089).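 Further: growth of clinical yeast isolate S. cerevisiae YJM 789 seeded 1000 cells per well; test concentration not given here.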 The conditions noted are these: higher = more signal, called active from +8 up or from −8 down.
A short description of experiment [13]: S. pombe growth modifiers, basal conditions – strain 972, OD600, 24 h, no modulator, primary screen (AID 1090).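 Further: basal condition with compound alone and no growth modifier present; test concentration not given here.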 The conditions noted are these: S. pombe 972 growth, higher = more signal, called active from +8 up or from −8 down.
Experiment [14] can be described thus: budding yeast growth modifiers under rapamycin – strain BY4716, OD600, 96 h, primary screen (AID 1091). Further: test concentration not given here. The conditions noted are these: S. cerevisiae BY4716 + rapamycin, higher = more signal, called active from +8 up or from −8 down.
The target in experiment [15] is Torsin-1A-interacting protein 2 (Homo sapiens) (UniProt Q8NFQ8). Put plainly: small molecules binding lysate-expressed LULL1 – cell lysate, human LULL1 lysate, 635/667 nm fluorescence, primary screen (AID 1092).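 Further: probe is lysate of COS7 cells overexpressing human LULL1; score merges per-feature 667 nm fluorescence with signal-to-noise.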 The conditions noted are these: small-molecule microarray, hLULL1 lysate binding, 635 nm fluorescence; higher = more signal.
The nature of experiment [16]: optical density change of DRC41 E. coli – strain DRC41, OD650, 24 h, E. coli filamentation project, primary screen (AID 1093).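 Further: MC1000 strain lacking acrAB efflux and sulA so SOS filamentation is blocked; test concentration not given here.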 The conditions noted are these: E. coli DRC41 growth, higher = more signal, called active from +8 up or from −8 down.
A short description of experiment [17]: probe aLefty2 binding to arrayed compounds – biochemical, biotinylated probe, 635/667 nm fluorescence, primary screen (AID 1094).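 Further: score merges spot fluorescence near 667 nm with spot signal-to-noise ratio.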 The following applies: small-molecule microarray, higher = more signal.
Experiment [18] deals with Noggin (protein binding on small-molecule microarray). Put plainly: small molecules binding Noggin protein – biochemical, 635/667 nm fluorescence, primary screen (AID 1095).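 Further: score merges 667 nm feature fluorescence with signal to noise over triplicate slides.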 The following applies: 635 nm fluorescence, higher = more signal.
Experiment [19] has as its target Neurogenic locus notch homolog protein 3 (Homo sapiens) (UniProt Q9UM47). Put plainly: small molecules binding NOTCH3 protein – biochemical, 635/667 nm fluorescence, primary screen (AID 1096). The following applies: small-molecule microarray, 635 nm fluorescence, higher = more signal.
Experiment [20] in a line: probe aEGFR binding to arrayed compounds – biochemical, biotinylated probe, 635/667 nm fluorescence, primary screen (AID 1097).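 Further: probe is a biotinylated anti-EGFR antibody binding compounds printed on slides; score combines fluorescence near 667 nm and signal to noise of each spot.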 The conditions noted are these: small-molecule microarray, higher = more signal.

Active and inactive are the calls of the source.

Sequence of Pro-neuregulin-1, membrane-bound isoform (Homo sapiens) (Q02297 whole entry, looked up, the tested form may be a part, canonical isoform): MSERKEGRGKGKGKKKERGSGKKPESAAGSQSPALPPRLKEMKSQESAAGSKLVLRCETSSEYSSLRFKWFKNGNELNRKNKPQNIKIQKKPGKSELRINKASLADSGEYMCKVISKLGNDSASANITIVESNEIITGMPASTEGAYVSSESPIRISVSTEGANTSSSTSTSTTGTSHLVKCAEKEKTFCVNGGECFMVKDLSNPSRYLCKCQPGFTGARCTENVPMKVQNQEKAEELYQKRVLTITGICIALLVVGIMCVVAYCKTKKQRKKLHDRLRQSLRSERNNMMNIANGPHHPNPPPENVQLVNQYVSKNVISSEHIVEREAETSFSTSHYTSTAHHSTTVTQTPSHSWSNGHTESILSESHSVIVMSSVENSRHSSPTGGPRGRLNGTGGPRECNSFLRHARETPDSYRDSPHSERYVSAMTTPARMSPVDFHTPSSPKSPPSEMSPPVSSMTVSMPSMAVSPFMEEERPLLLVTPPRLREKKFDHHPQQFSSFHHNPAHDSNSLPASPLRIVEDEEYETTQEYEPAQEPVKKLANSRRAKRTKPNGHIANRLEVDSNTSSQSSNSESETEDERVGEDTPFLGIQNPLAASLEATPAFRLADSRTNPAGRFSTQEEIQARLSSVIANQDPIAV
Sequence of Neurogenic locus notch homolog protein 2 (Homo sapiens) (Q04721 whole entry, looked up, canonical isoform): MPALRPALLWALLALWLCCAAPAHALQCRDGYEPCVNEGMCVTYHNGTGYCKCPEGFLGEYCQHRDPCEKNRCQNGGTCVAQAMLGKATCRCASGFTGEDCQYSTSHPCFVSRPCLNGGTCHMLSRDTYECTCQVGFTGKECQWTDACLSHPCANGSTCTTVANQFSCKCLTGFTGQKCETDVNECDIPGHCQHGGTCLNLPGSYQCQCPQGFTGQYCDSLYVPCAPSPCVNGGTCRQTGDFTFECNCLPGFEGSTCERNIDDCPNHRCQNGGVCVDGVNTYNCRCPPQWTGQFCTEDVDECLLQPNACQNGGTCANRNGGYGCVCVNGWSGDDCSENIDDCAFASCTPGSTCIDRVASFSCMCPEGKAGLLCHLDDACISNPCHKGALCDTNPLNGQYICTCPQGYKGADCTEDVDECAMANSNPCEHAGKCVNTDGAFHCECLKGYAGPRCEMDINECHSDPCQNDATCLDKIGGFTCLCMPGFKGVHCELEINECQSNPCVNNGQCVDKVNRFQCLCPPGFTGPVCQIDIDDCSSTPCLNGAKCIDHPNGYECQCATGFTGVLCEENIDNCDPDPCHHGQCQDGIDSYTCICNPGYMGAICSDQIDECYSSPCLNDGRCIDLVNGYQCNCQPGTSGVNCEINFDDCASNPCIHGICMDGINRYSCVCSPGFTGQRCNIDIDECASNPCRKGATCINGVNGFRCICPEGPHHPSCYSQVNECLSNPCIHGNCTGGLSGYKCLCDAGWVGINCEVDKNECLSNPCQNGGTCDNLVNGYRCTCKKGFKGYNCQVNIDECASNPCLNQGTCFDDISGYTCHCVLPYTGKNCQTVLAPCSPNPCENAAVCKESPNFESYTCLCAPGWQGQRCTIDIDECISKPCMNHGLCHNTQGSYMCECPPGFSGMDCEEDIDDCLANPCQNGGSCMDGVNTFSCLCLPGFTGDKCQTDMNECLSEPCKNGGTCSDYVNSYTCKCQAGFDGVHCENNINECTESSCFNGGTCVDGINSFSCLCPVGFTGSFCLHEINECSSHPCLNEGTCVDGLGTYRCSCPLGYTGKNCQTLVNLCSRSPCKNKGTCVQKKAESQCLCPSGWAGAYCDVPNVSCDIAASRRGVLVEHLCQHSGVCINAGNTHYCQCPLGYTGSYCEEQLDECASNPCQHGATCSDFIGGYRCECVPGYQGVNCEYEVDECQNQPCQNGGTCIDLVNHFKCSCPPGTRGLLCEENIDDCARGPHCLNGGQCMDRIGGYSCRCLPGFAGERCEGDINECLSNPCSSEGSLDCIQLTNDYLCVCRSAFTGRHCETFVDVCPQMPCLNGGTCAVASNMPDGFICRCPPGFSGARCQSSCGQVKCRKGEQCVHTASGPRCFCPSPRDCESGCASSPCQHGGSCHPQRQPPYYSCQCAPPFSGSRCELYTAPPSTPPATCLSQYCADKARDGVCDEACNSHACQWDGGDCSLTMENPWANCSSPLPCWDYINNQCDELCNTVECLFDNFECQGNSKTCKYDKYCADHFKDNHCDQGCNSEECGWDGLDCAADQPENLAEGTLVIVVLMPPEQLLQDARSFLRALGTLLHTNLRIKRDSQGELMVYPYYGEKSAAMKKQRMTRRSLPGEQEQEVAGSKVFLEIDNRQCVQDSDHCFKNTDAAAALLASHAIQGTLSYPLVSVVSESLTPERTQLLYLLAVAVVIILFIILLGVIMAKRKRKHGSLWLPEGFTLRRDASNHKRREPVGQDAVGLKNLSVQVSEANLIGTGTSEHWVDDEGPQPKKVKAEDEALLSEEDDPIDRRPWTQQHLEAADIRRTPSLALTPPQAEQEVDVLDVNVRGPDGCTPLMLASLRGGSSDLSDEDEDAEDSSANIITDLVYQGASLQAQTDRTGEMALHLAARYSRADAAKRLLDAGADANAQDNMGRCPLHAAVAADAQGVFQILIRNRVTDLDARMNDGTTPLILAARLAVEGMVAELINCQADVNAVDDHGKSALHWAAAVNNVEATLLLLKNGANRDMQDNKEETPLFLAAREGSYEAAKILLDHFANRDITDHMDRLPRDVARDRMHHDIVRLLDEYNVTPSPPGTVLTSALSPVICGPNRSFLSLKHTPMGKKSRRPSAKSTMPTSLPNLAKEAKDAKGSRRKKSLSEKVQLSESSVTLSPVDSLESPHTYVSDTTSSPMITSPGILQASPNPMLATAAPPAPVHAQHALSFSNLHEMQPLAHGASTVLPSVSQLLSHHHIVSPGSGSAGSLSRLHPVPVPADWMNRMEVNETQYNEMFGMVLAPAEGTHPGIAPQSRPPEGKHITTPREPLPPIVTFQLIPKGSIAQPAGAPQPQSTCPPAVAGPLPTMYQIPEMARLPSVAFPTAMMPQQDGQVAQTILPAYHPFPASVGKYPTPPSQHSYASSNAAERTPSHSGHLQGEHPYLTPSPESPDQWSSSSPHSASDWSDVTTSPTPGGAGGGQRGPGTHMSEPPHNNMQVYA
Sequence of Torsin-1A-interacting protein 2 (Homo sapiens) (Q8NFQ8 whole entry, looked up): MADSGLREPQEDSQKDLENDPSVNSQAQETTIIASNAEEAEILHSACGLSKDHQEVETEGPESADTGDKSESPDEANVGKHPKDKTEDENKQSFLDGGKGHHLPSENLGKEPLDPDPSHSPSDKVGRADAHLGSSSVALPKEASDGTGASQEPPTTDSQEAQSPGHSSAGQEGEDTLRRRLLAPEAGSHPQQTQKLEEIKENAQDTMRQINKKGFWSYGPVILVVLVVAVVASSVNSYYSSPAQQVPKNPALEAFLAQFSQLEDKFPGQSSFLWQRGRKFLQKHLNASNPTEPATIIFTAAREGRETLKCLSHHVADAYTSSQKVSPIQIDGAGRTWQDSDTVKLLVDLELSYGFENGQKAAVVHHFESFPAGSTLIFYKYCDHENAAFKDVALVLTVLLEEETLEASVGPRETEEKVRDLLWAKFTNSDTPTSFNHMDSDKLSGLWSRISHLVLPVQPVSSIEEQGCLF

In the case of `C=CC[C@]1(C(=O)N2CCCCC2)COC(c2ccc(OCCCO)cc2)=N1`, the composite z-score in experiment [1] is 0.892; in [2] it was 0.586; in experiment [3] it was -0.153; in experiment [4] it was -1.44; in experiment [5], -1.58; in [6] it was 1.05. The composite z-score in [7] was 0.796; in experiment [9], -0.329; in experiment [10], -0.251; in experiment [11], 0.517; in experiment [15], 2.43; in [17], 0.0499. For the same compound, the composite z-score in experiment [18] is 0.452; in experiment [19], -0.904; in experiment [20], -0.0933. Besides, the z-score in experiment [8] was -2.05 (inactive); in experiment [12], -0.485 (inactive); in experiment [13], -5.08 (inactive); in experiment [14], -2.75 (inactive); in experiment [16], 1.16 (inactive).

As to `COc1ccc([Si](C)(C)[C@H]2[C@H](CC(=O)N3Cc4ccccc4C[C@H]3CO)O[C@@]3(C(=O)N(Cc4cccc(N5C(=O)COc6ccccc65)c4)c4ccccc43)[C@@H]2C)cc1`, the composite z-score in [1] is -0.187; in experiment [2], 0.572; in experiment [3] it was -0.12; in [4] it was 0.429; in experiment [5], 0.659; in experiment [6] it was 0.838. The composite z-score in experiment [7] is 1.08; in experiment [9], 0.203; in experiment [10], 0.0873; in experiment [11], 1.47; in [15], 1.89; in [17], -0.116. In addition, the results for the composite z-score in [18], in experiment [19] and in experiment [20] were 1.56, 1.11 and -0.0192, respectively. Also, the z-score in experiment [8] is -3.08 (inactive); in [12], -0.41 (inactive); in experiment [13] it was 0.349 (inactive); in experiment [14], 2.29 (inactive); in experiment [16], 1.86 (inactive).

Regarding `COc1ccc(C#Cc2ccc3c(c2)[C@]2(C(=O)N3)[C@H](c3ccc(O)cc3)N3[C@H](c4ccccc4)[C@H](c4ccccc4)OC(=O)[C@H]3[C@@H]2C(=O)N2CCN(c3ncccn3)CC2)cc1`, the composite z-score in experiment [1] was 0.286; in experiment [2] it was 1.31; in [3], -0.0625; in experiment [4] it was 0.0869; in experiment [5], 1.19; in experiment [6], 1.64. Further, the composite z-score in experiment [7] stood at 0.892; in experiment [9], 0.252; in [10], 0.186; in experiment [11], 1.18; in experiment [15], 2.01; in experiment [17], 0.0708. Also, the composite z-score is -0.0098 in experiment [18], 0.536 in experiment [19] and -0.0854 in experiment [20]. The z-score in [8] is -0.36 (inactive); in experiment [12], 0.478 (inactive); in experiment [13], -1.84 (inactive); in experiment [14] it was 2.15 (inactive); in [16], 1.99 (inactive).

`C=CCC1(CC=C)C[C@H]2CO[C@H](c3ccc(OC)cc3)N2C1=O`: the composite z-score in [1] was 0.79; in experiment [2], 0.533; in [3], -0.107; in experiment [4] it was 0.201; in [5], -0.412; in [6], 0.0973. In addition, the composite z-score was 0.523 in [7]; 0.132 in experiment [9]; -0.0994 in [10]; -0.109 in experiment [11]; 0.288 in experiment [15]; 0.109 in experiment [17]. Further, the composite z-score is 0.377 in [18], -0.638 in experiment [19] and -0.0204 in [20]. Further, the z-score in [8] is -0.465 (inactive); in [12], -0.137 (inactive); in [13], -2.77 (inactive); in experiment [14], -0.484 (inactive); in experiment [16], 2 (inactive).

Regarding `CC1CC/C=C\[C@H]2OC34C=CCN(C(C)C)C(=O)[C@H]3N(C(CO)C(C)C)C(=O)[C@@H]4C2C(=O)O1` (stereo not given in full), the composite z-score was 1.54 in experiment [1]; -0.267 in experiment [2]; -0.0985 in [3]; -0.365 in experiment [4]; -0.662 in experiment [5]; -0.593 in experiment [6]. In addition, the composite z-score in [7] is 0.475; in experiment [9], -0.422; in experiment [10] it was -0.0994; in [11] it was -0.825; in experiment [15] it was 1.55; in [17], -0.0229. Also, the composite z-score in experiment [18] was -0.684; in [19], -0.274; in experiment [20] it was -0.154. Also, the z-score is -0.416 (inactive) in experiment [8]; 0.959 (inactive) in experiment [12]; -1.84 (inactive) in experiment [13]; -0.631 (inactive) in experiment [14]; 2.14 (inactive) in [16].
